Source: PubChem BioAssay (National Center for Advancing Translational Sciences (NCATS))
Only some compounds are listed: those with a hit (about 18% of all), similar ones and a draw of the others.
TDP1 block: qHTS Assay for Inhibitors of Tyrosyl-DNA Phosphodiesterase (TDP1); Tyrosyl-DNA phosphodiesterase 1 (Homo sapiens), Q9NUW8; recombinant TDP1, AlphaScreen DNA substrate cleavage; Potency, µM (doses to about 130 µM), usual class: inhibitors; hit rate 0.28% among 350,000; AID 485290, 2010; note: nearly all actives have a fitted effect of over 40% in size
Target sequence (Q9NUW8 whole entry, looked up): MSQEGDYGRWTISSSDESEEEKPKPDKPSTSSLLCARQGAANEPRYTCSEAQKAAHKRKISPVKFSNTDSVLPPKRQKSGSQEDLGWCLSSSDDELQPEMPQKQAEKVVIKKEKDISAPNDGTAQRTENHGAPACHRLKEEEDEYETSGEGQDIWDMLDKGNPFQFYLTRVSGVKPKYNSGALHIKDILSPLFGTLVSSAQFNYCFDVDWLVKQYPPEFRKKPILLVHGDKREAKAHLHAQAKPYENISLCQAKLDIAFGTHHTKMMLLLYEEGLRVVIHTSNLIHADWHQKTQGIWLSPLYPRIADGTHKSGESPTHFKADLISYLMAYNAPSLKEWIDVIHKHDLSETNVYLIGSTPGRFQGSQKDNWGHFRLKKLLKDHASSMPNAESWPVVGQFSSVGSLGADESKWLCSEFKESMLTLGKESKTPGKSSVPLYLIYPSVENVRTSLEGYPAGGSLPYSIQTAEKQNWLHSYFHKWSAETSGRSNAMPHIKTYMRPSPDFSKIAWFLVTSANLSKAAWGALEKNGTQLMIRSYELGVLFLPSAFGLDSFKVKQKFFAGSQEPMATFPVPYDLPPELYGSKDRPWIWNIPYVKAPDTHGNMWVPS
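Here, a 5' biotin and 3' phosphotyrosine-FITC DNA oligonucleotide reports Tdp1 activity: intact substrate bridges AlphaScreen beads, while cleavage leaves a 3' phosphate and drops signal. All incubations at room temperature.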
TGFb inhibitor: qHTS for Inhibitors of TGF-b; AID 588855, 2011; Potency, µM (titrated, usually from 46.1 µM), most hits filed as inhibitors; hit rate 1.2% among 410,000; HepG2 CAGA-GFP TGF-b/SMAD3 reporter, GFP fluorescence, 18 h; TGF-beta stimulated, 500 pg/mL final; note: nearly all actives have a fitted effect of over 65% in size
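GFP signal (ex488/em500-530) from TGF-beta-stimulated HEPG2 CAGA-GFP cells, 500 pg/mL final, 18 h at 37 degrees C in DMEM plus 1% FBS, normalized to unstimulated and DMSO-stimulated controls.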
DT40 TDP1 no CPT: qHTS for Inhibitors of human tyrosyl-DNA phosphodiesterase 1 (TDP1): qHTS in cells in absence of CPT | DT40 Tdp1-/- hTDP1 cells, no CPT, ATP luminescence, 48 h | Potency, µM (top dose mostly 46.2 µM), most hits filed as inhibitors | hit rate 15% among 420,000 | AID 686978, 2013; note: nearly all actives have a fitted effect of over 55% in size
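No-CPT arm: Tdp1-/-;hTDP1 DT40 cells (400/well) plus compounds, incubated ≥48 hr at 37 °C. Readout CellTiter-Glo luminescence.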
IL-1B inflam inh: qHTS for Inhibitors of Inflammasome Signaling: IL-1-beta AlphaLISA Primary Screen | THP-1 LPS/ATP IL-1B secretion, AlphaLISA, 16 h; active compounds read low | activity change, % at 57.5 µM | hit rate 4.7% among 360,000 | AID 743279, 2014; in the data active = activity change below about -50%; inconclusive = mostly about -30% to -49%
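THP-1 cells pretreated 1 hr with compounds (up to 57.5 uM final), then stimulated with LPS (250 ng/mL final) plus ATP (1.25 mM final); secreted IL-1B measured by AlphaLISA after 16 hr, decreased signal indicating inhibition.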
DT40 TDP1 CPT: qHTS for Inhibitors of human tyrosyl-DNA phosphodiesterase 1 (TDP1): qHTS in cells in presence of CPT; chicken DT40 Tdp1-/-;hTDP1 cells + 20 nM CPT, ATP luminescence, 48 h; Potency, µM (titrated, usually from 46.2 µM), most hits filed as inhibitors; AID 686979, 2013; hit rate 12% among 420,000; note: nearly all actives have a fitted effect of over 55% in size
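Chicken DT40 Tdp1-/- cells complemented with human TDP1, 400 cells/well, exposed to compounds plus 20 nM camptothecin for at least 48 h at 37 C; viability read as ATP content by CellTiter-Glo luminescence.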
HepG2 tox: qHTS for Inhibitors of TGF-b: Cytotox Counterscreen; Potency, µM (titrated, usually from 46.1 µM), actives largely listed as cytotoxic; hit rate 0.76% among 410,000; AID 588856, 2011; HepG2 CAGA-GFP viability, ATP luminescence, 18 h
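HepG2 CAGA-GFP cells (1000/well, DMEM with 1% FBS) received compound, then TGF-beta at 500 pg/mL final, and were incubated 18 hours at 37 degrees C. Viability was read by CellTiter-Glo luminescence. Media-only wells were set as complete cell-killing and DMSO as no toxicity.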
A number is an active result; – = inactive; ? = inconclusive; · = not tested or not shown; [ ] = remark or other dose. Unless noted, calls come from the whole dose curve; as a rule, active = well fitted curve in the direction sought with a large enough effect; inconclusive = small, poorly fitted or top-dose-only effect, or another doubt; inactive = no such curve, though single readings can be large; an effect the other way counts as inactive or inconclusive.

SMILES	TDP1 block	TGFb inhibitor	DT40 TDP1 no CPT	IL-1B inflam inh	DT40 TDP1 CPT	HepG2 tox
CCC(C(=O)Nc1ccsc1C(=O)OC)c1ccccc1 (centres undefined)	–	–	–	–	–	–
CCCC(C)C(=O)Nc1ccc(Cl)cn1 (centres undefined)	–	–	–	–	–	–
Nc1cc(=O)[nH]c2nnc(SCC(=O)Nc3cccc4ccccc34)n12	–	–	–	–	–	–
Cc1cccnc1-c1cccc2c1OC(CNC(=O)/C=C/c1cccs1)C2 (centres undefined)	·	·	?	·	–[9.04 µM]	·
Cc1cc(C)nc(Sc2ncnc3c2oc2ccccc23)n1	–	?	23µM	–	?	–
CCOc1ccc(CNC(=O)C2Cc3ccccc3N2C(=O)CC)cc1OC (centres undefined)	–	–	–	·	–	–
COc1cccc(/C=N/Nc2nc(Nc3ccc([N+](=O)[O-])cc3)nc(N3CCCC3)n2)c1O	–	–	5.8µM	–	8.2µM	–
O=C(CNCc1ccccc1)NCCCN1CCCC1=O	·	–	–	–	–	–
c1ccc2c(c1)ncn2CCCOc1ccc2c(c1)CCC2	–	–	20.6µM	-53.4	?	–
COc1cccc(C2C(C)CCC3C(=O)N(C)C(C(C)C)C(=O)N32)c1 (centres undefined)	–[21 µM]	·	·	·	·	·
CCN=C1SC(CC(=O)NC(C)c2ccccc2)C(=O)N1CC (centres undefined)	–	–	–	–	–	–
O=C(Nc1cccc(Cl)c1N1CCCC1)c1cccc(-c2cc3ccccc3oc2=O)c1	–	–	?	–	18µM	–
COc1ccccc1/C=C/c1nc(C#N)c(N2CCN(C)CC2)o1	–	–	?	·	?	–
O=C(c1cccc(Cl)c1)N1CCC(c2nc3c(nnn3Cc3ccc(F)cc3F)c(=O)[nH]2)CC1	–	–	?	·	?	–
O=C(NCc1ccccc1)c1ccc(-c2ccc(F)c(F)c2)c2ccoc12	·	–	?	-72	?	–
O=C(c1ccco1)N1CCN(c2nc(C(F)(F)F)nc3c2nnn3Cc2ccccc2)CC1	–	?	?	?	18.4µM	–
O=C(c1cc2ccccc2cc1O)N1CCN(c2cccc(Cl)c2)CC1	–	?	?	–	?	–
N#Cc1ccccc1OCC(O)CNCCNC(=O)Nc1ccccc1 (centres undefined)	–	·	–	·	–	·
CCc1cccc(NC(=O)Cn2ncc3c([nH]c4ccc(C)cc43)c2=O)c1	–	–	–	·	–	–
CC1(C(=O)Nc2cccc(Oc3ccccc3)c2)Cc2c(-c3ccccc3)ccnc2O1 (centres undefined)	·	–	?	–	?	–
CCOc1ccc(Nc2cc(C)nc3ccc(C)cc23)cc1	·	?	?	-88	23µM	–
C#Cc1ccc(C(=O)Nc2cc(C(N)=O)ccc2N2CCOCC2)cc1	–	–	–	–	?	–
COc1ccc(S(=O)(=O)N2CCCCC2)cc1NC(=O)c1ccc(CS(C)(=O)=O)cc1	–	–	18.4µM	–	–	–
CC(Oc1cc2oc(=O)c3c(c2cc1Cl)CCC3)C(=O)NC1CC(C)(C)NC(C)(C)C1 (centres undefined)	–	–	–	–	–	–
Nc1cc(N)cc(N)c1	·	–	4.5µM	·	4.5µM	–
